Source: PubChem BioAssay
Several values for one entry are separate records, joined by “and”; a condition that tells them apart may be missing. Identical values can stand only once. The source holds several records for some structures; these can differ, active in one and inactive in another. Activity calls are given as the source filed them. Cut-off read from the data, not from the text of the source, unless noted: active = inhibition above about 80%; inactive = the rest.

Experiments:
[1] = growth inhibition, single agents and combos, LFS_MB_1R, cell-based, cisplatin or BGB combos, synergistic combos for chromothripsis tumors (AID 1671452); conditions: LFS_MB_1R medulloblastoma cells, stronger effect = higher value;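 note: cells exposed for 96 hours before readout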
[2] = growth inhibition, single agents and combos, CRL2098, cell-based, BGB or cisplatin IC20 combos, synergistic combos for chromothripsis tumors (AID 1671454); conditions: CRL2098 osteosarcoma cells, drug combinations, stronger effect = higher value;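 note: cells exposed for 96 h before readout; 0% = vehicle DMSO and 100% = killing by high DMSO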
[3] = growth inhibition, single agents and combos, HD-MB03, cell-based, BGB or cisplatin IC20 combos, synergistic combos for chromothripsis tumors (AID 1671455; in the data active = inhibition above about 83%;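 note: 0% = vehicle DMSO and 100% = high DMSO as cytotoxic control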); conditions: HD-MB03 medulloblastoma cells, stronger effect = higher value
[4] = growth inhibition, single agents and combos, UWB1.289, cell-based, BGB or cisplatin combos, synergistic combos for chromothripsis tumors (AID 1671456); conditions: UWB1.289 ovarian carcinoma cells, stronger effect = higher value;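 note: cells exposed to compound for four days; 0% = vehicle DMSO and 100% = killing by high DMSO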
[5] = growth inhibition, single agents and combos, LFS_MB_2R, cell-based, cisplatin combos, synergistic combos for chromothripsis tumors (AID 1671457); conditions: LFS_MB_2R medulloblastoma cells, stronger effect = higher value;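 note: cells exposed to compound for four days before readout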
[6] = UWB1.289_BRCA1 ovarian cancer growth, cell-based, BGB or cisplatin combinations (AID 1671459); conditions: UWB1.289 BRCA1 ovarian carcinoma, drug combinations, stronger effect = higher value
[7] = drug combination toxicity in non-malignant astrocytes – cell-based, BGB or cisplatin IC20 combos, cytotoxicity control for chromothriptic childhood tumor combination screen (AID 1671460); conditions: Human astrocytes, viability inhibition, drug combinations, at 0.5 µM, stronger effect = higher value;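 note: cells exposed to compounds for 96 hours before viability readout; 0% = vehicle and 100% = killing control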
[8] = CRL1545 cell growth, single agent and combined, cisplatin and BGB IC20 combos (AID 1671464); conditions: CRL1545 osteosarcoma cells, stronger effect = higher value;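 note: cells exposed to compound for 96 hours before readout; 0% = vehicle DMSO and 100% = high DMSO killing control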
[9] = measured here: combination with BGB IC40, at 0.05 µM
[10] = measured here: combination with cisplatin, at 0.5 µM
[11] = measured here: combination with cisplatin, at 5 µM
[12] = measured here: combination with BGB at IC20, at 0.5 µM
[13] = measured here: combination with cisplatin at IC20, at 0.5 µM
[14] = measured here: combo with BGB at IC20, at 0.5 µM
[15] = measured here: combo with cisplatin at IC20, at 0.5 µM
[16] = measured here: inhibition with BGB combination, at 0.05 µM
[17] = measured here: inhibition with cisplatin combination, at 0.05 µM
[18] = BGB combination, concentration series, at 5 µM
[19] = cisplatin combination, concentration series, at 5 µM
[20] = measured here: combo with BGB IC20
[21] = measured here: combo with cisplatin IC20
[22] = measured here: with BGB IC20 combination, at 0.5 µM
[23] = measured here: with cisplatin IC20 combination, at 0.5 µM

In the case of COc1ccc(-c2nc(N3CCOCC3)c3sc(CN(C)c4ncc(C(=O)NO)cn4)cc3n2)cn1, the inhibition ([1]; at 0.5 µM) is reported as 93% (active) and 88.4% (active), the inhibition [1, 9] is reported as 27.1% and 15.8% and the inhibition [1, 10] is reported as 91.8% and 93.4%. The inhibition [1, 11] was 100% and 102%, the inhibition ([2]; at 0.5 µM) was 77.2% (inactive) and 40.2% (inactive) and the inhibition [2, 12] was 83.7% and 62.7%. For the same compound, the inhibition [2, 13] was 71.6% and 16.5%, the inhibition ([3]; at 0.5 µM) was 99.8% (active) and the inhibition [3, 14] was 99.7%. For the same compound, the inhibition [3, 15] was 99.9% and 99.8%, the inhibition ([4]; at 0.5 µM) was 74.5% (inactive) and 79.8% (inactive) and the inhibition [4, 16] was 5.77% and 13.7%. For the same compound, the inhibition [4, 17] was -4.75% and -1.55%, the inhibition ([5]; at 0.5 µM) was 82.2% (active) and 85.4% (active) and the inhibition [5, 10] was 93.9% and 97.3%. For the same compound, the inhibition [5, 11] was 110% and 105%, the inhibition [6, 18] was 118% and 117% and the inhibition ([6]; at 0.5 µM) was 79.8% (inactive) and 83.2% (active). For the same compound, the inhibition [6, 19] was 127% and 131%, the inhibition [7] was 101% (active) and 102% (active) and the inhibition [7, 20] was 103% and 104%. For the same compound, the inhibition [7, 21] was 100% and 101%, the inhibition ([8]; at 0.5 µM) was 88.6% (active) and 47.7% (inactive) and the inhibition [8, 22] was 89.3% and 57.8%. The inhibition [8, 23] was 88% and 41.7%, the inhibition ([8]; single agent, at 0.05 µM) was 21.7% and -65.8% and the inhibition ([8]; single agent, at 5 µM) was 99.3% and 99%.

In the case of CN1CCc2c(c3ccccc3n2Cc2ccc(C(=O)NO)cc2)C1, the inhibition ([1]; at 0.5 µM) is reported as -13.1% (inactive), the inhibition [1, 9] is reported as -12% and -15.8% and the inhibition [1, 10] is reported as -23.4% and -23.9%. For the same compound, the inhibition [1, 11] was -0.081% and -53.5%, the inhibition ([2]; at 0.5 µM) was 21.5% (inactive) and -46.3% (inactive) and the inhibition [2, 12] was -14.9% and -43.1%. For the same compound, the inhibition [2, 13] was 34.9% and -68.1%, the inhibition ([3]; at 0.5 µM) was -1.98% (inactive) and 0.91% (inactive) and the inhibition [3, 14] was -6.31% and -10.4%. The inhibition [3, 15] was 1.42% and 11.7%, the inhibition ([4]; at 0.5 µM) was 1.69% (inactive) and 0.65% (inactive) and the inhibition [4, 16] was -1.11% and -13.8%. For the same compound, the inhibition [4, 17] was 3.47% and 1.13%, the inhibition ([5]; at 0.5 µM) was -14.9% (inactive) and -18.4% (inactive) and the inhibition [5, 10] was -17.1% and -16.5%. The inhibition [5, 11] was -17.1% and 0.035%, the inhibition [6, 18] was 19.3% and 22.8% and the inhibition ([6]; at 0.5 µM) was -0.05% (inactive) and 2.69% (inactive). The inhibition [6, 19] was 23.3% and 11.9%, the inhibition [7] was -0.01% (inactive) and -0.33% (inactive) and the inhibition [7, 20] was 5.22% and 4.02%. The inhibition [7, 21] was -7.05% and -4.68%, the inhibition ([8]; at 0.5 µM) was 17% (inactive) and -23.2% (inactive) and the inhibition [8, 22] was -9.72% and -7.89%. For the same compound, the inhibition [8, 23] was 29.2% and -33%, the inhibition ([8]; single agent, at 0.05 µM) was -10.6% and -2.77% and the inhibition ([8]; single agent, at 5 µM) was 6.01% and -28.9%.
